# Assay results as given in the supplement of paper PMC8728848.
# This is one part of a sample in which the strongest signals are shown more often than they occur.
# Columns and labels:
# Assay in all cases: glycan array binding signal (z-score within array); higher = stronger binding
# Settings in all cases: glycan notation: IUPAC condensed, linker removed
# [1] = molecular target: Fuc(a1-2)Gal(b1-3)GalNAc(b1-3)Gal(a1-4)Gal(b1-4)Glc
# In short: (§1)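 Columns mapping to the same glycan were averaged after glycan names were converted to IUPAC-condensed notation. The data come from 3228 arrays in the Consortium for Functional Glycomics database, limited to those with an available protein sequence. Binding is reported as a within-array Z-score averaged across arrays of one protein sequence and across linkers.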
# [2] = molecular target: Fuc(a1-2)Gal(b1-3)GlcNAc(b1-3)[Neu5Ac(a2-6)Gal(b1-4)GlcNAc(b1-6)]Gal(b1-4)Glc
# In short: as §1
# [3] = molecular target: Fuc(a1-2)Gal(b1-3)[Fuc(a1-4)]GlcNAc(b1-2)Man(a1-3)[Fuc(a1-2)Gal(b1-3)[Fuc(a1-4)]GlcNAc(b1-2)Man(a1-6)]Man(b1-4)GlcNAc(b1-4)[Fuc(a1-6)]GlcNAc(b1-4)[Fuc(a1-6)]GlcNAc
# In short: as §1
# [4] = molecular target: Fuc(a1-2)Gal(b1-4)[Fuc(a1-3)]GlcNAc(b1-3)GalNAc
# In short: as §1
# [5] = molecular target: Fuc(a1-2)Gal6S(b1-3)GlcNAc6S
# In short: as §1
# [6] = molecular target: Fuc(a1-2)[Gal(a1-3)]Gal(b1-4)[Fuc(a1-3)]Glc
# In short: as §1
# [7] = molecular target: Fuc(a1-2)[Gal(a1-4)]Gal(b1-4)GlcNAc
# In short: as §1
# [8] = molecular target: Fuc(a1-2)[GalNAc(a1-3)]Gal(b1-3)GalNAc(b1-3)Gal(a1-4)Gal(b1-4)Glc
# In short: as §1
# [9] = molecular target: Fuc(a1-2)[GalNAc(a1-3)]Gal(b1-4)GlcNAc(b1-3)Gal(b1-4)GlcNAc(b1-3)Gal(b1-4)GlcNAc
# In short: as §1
# [10] = molecular target: Fuc(a1-2)[GalNAc(a1-3)]Gal(b1-4)GlcNAc(b1-3)GalNAc
# In short: as §1
# [11] = molecular target: Fuc(a1-2)[GalNAc(a1-3)]Gal(b1-4)[Fuc(a1-3)]GlcNAc(b1-3)GalNAc
# In short: as §1
# [12] = molecular target: Fuc(a1-3)[Gal(b1-4)]GlcNAc(b1-2)Man
# In short: as §1
# [13] = molecular target: Fuc(a1-3)[Gal3S(b1-4)]GlcNAc
# In short: as §1
# [14] = molecular target: Fuc(a1-3)[GalNAc(b1-4)]GlcNAc
# In short: as §1
# Fuc(a1-4)GlcNAc = molecular target: Fuc(a1-4)GlcNAc
# In short: as §1
# Gal(b1-3)GalNAc(b1-3)Gal = molecular target: Gal(b1-3)GalNAc(b1-3)Gal
# In short: as §1
# [15] = molecular target: Gal(b1-3)GlcNAc(b1-3)Gal(b1-4)[Fuc(a1-3)]GlcNAc
# In short: as §1
# [16] = molecular target: Gal(b1-3)[Neu5Ac(b2-6)]GalNAc
# In short: as §1
# Gal(b1-4)Glc6S = molecular target: Gal(b1-4)Glc6S
# In short: as §1
# [17] = molecular target: Gal(b1-4)GlcNAc(b1-3)Gal(b1-3)GlcNAc
# In short: as §1
# [18] = molecular target: Gal(b1-4)GlcNAc(b1-3)Gal(b1-4)GlcNAc(b1-2)[Gal(b1-4)GlcNAc(b1-3)Gal(b1-4)GlcNAc(b1-6)]Man(a1-6)[Gal(b1-4)GlcNAc(b1-3)Gal(b1-4)GlcNAc(b1-2)Man(a1-3)]Man(b1-4)GlcNAc(b1-4)GlcNAc
# In short: as §1
# [19] = molecular target: Gal(b1-4)GlcNAc(b1-3)Gal(b1-4)[Fuc(a1-3)]GlcNAc(b1-3)Gal(b1-4)[Fuc(a1-3)]GlcNAc
# In short: as §1
# [20] = molecular target: Gal(b1-4)GlcNAc(b1-3)[Gal(b1-4)GlcNAc(b1-6)]Gal(b1-4)GlcNAc
# In short: as §1
# [21] = molecular target: Gal(b1-4)GlcNAc(b1-3)[GlcNAc(b1-6)]Gal(b1-4)GlcNAc
# In short: as §1
# Gal(b1-6)Gal = molecular target: Gal(b1-6)Gal
# In short: as §1
# Gal3S(b1-4)Glc = molecular target: Gal3S(b1-4)Glc
# In short: as §1
# Gal3S6S(b1-4)GlcNAc6S = molecular target: Gal3S6S(b1-4)GlcNAc6S
# In short: as §1
# GalNAc(b1-3)Gal = molecular target: GalNAc(b1-3)Gal
# In short: as §1
# [22] = molecular target: GalNAc(b1-3)Gal(a1-4)Gal(b1-4)GlcNAc
# In short: as §1
# GalNAc(b1-6)GalNAc = molecular target: GalNAc(b1-6)GalNAc
# In short: as §1
# [23] = molecular target: GlcNAc(b1-3)Gal(b1-4)GlcNAc(b1-3)Gal(b1-4)GlcNAc(b1-2)[GlcNAc(b1-3)Gal(b1-4)GlcNAc(b1-3)Gal(b1-4)GlcNAc(b1-6)]Man(a1-6)[GlcNAc(b1-3)Gal(b1-4)GlcNAc(b1-3)Gal(b1-4)GlcNAc(b1-2)Man(a1-3)]Man(b1-4)GlcNAc(b1-4)[Fuc(a1-6)]GlcNAc
# In short: as §1
# [24] = molecular target: GlcNAc(b1-3)Gal(b1-4)GlcNAc(b1-3)Gal(b1-4)GlcNAc(b1-3)Gal(b1-4)GlcNAc(b1-2)Man(a1-3)[GlcNAc(b1-3)Gal(b1-4)GlcNAc(b1-3)Gal(b1-4)GlcNAc(b1-3)Gal(b1-4)GlcNAc(b1-2)Man(a1-6)]Man(b1-4)GlcNAc(b1-4)GlcNAc
# In short: as §1
# [25] = molecular target: GlcNAc(b1-3)Gal(b1-4)GlcNAc(b1-3)Gal(b1-4)GlcNAc(b1-3)Gal(b1-4)GlcNAc(b1-3)Gal(b1-4)GlcNAc(b1-2)Man(a1-3)[GlcNAc(b1-3)Gal(b1-4)GlcNAc(b1-3)Gal(b1-4)GlcNAc(b1-3)Gal(b1-4)GlcNAc(b1-3)Gal(b1-4)GlcNAc(b1-2)Man(a1-6)]Man(b1-4)GlcNAc(b1-4)[Fuc(a1-6)]GlcNAc
# In short: as §1
# [26] = molecular target: GlcNAc(b1-3)[GlcNAc(b1-6)]Gal(b1-4)GlcNAc
# In short: as §1
# Kdn(a2-3)Gal(b1-3)GalNAc = molecular target: Kdn(a2-3)Gal(b1-3)GalNAc
# In short: as §1
# Man(a1-3)[Man(a1-6)]Man = molecular target: Man(a1-3)[Man(a1-6)]Man
# In short: as §1
# [27] = molecular target: Man(a1-3)[Man(a1-6)]Man(a1-6)[Man(a1-3)]Man
# In short: as §1
# Man(a1-6)Man = molecular target: Man(a1-6)Man
# In short: as §1
# [28] = molecular target: Neu5Ac(a2-3)Gal(b1-3)]Neu5Ac(a2-3)Gal(b1-4)]GlcNAc
# In short: as §1
# Neu5Ac(a2-3)Gal(b1-4)Glc = molecular target: Neu5Ac(a2-3)Gal(b1-4)Glc
# In short: as §1
# [29] = molecular target: Neu5Ac(a2-3)Gal(b1-4)GlcNAc(b1-3)Gal
# In short: as §1
# [30] = molecular target: Neu5Ac(a2-3)Gal(b1-4)GlcNAc(b1-3)Gal(b1-4)[Fuc(a1-3)]GlcNAc
# In short: as §1
# [31] = molecular target: Neu5Ac(a2-3)Gal(b1-4)GlcNAc(b1-3)GalNAc
# In short: as §1
# [32] = molecular target: Neu5Ac(a2-3)Gal(b1-4)[Fuc(a1-3)]GlcNAc(b1-3)Gal(b1-4)GlcNAc
# In short: as §1
# [33] = molecular target: Neu5Ac(a2-3)Gal(b1-4)[Fuc(a1-3)]GlcNAc(b1-3)GalNAc
# In short: as §1
# [34] = molecular target: Neu5Ac(a2-3)[GalNAc(b1-4)]Gal(b1-4)GlcNAc(b1-3)GalNAc
# In short: as §1
# [35] = molecular target: Neu5Ac(a2-6)Gal(b1-4)GlcNAc
# In short: as §1
# [36] = molecular target: Neu5Ac(a2-6)Gal(b1-4)GlcNAc(b1-2)Man(a1-3)[GlcNAc(b1-2)Man(a1-6)]Man(b1-4)GlcNAc(b1-4)GlcNAc
# In short: as §1
# [37] = molecular target: Neu5Ac(a2-6)Gal(b1-4)GlcNAc(b1-3)Gal(b1-4)GlcNAc(b1-3)[Neu5Ac(a2-6)Gal(b1-4)GlcNAc(b1-3)Gal(b1-4)GlcNAc(b1-6)]GalNAc
# In short: as §1
# [38] = molecular target: Neu5Ac(a2-6)Gal(b1-4)GlcNAc(b1-3)Gal(b1-4)GlcNAc(b1-6)[Gal(b1-3)]GalNAc
# In short: as §1
# [39] = molecular target: Neu5Ac(a2-8)Neu5Ac(a2-3)Gal(b1-4)GlcNAc
# In short: as §1
# [40] = molecular target: Neu5Ac(a2-8)Neu5Ac(a2-8)Neu5Ac(a2-3)Gal(b1-4)Glc
# In short: as §1
# [41] = molecular target: Neu5Gc(a2-3)Gal(b1-4)GlcNAc
# In short: as §1
# [42] = molecular target: Neu5Gc(a2-8)Neu5Ac(a2-3)Gal(b1-4)GlcNAc
# In short: as §1
binder,measurement,setting,value
GS13814A-bth-462-26-462 (Bacteroides thetaiotaomicron) (protein) DDRDNLMVNDQIGLLHSTYTETEIFRGMDTPYQLFVIKSGKGKQETEVSISVDETVLQSYNTDNGTSIQLLPSDCYTILQPALRLNDSDYRKAFDIKWNADRLSDLLSTGKEYGLPIQMSVVQNFISADDERLKTIIVPTIKEPYLQMDVPGMSPVTDFMPTFGDLNERELFVKIRTNYSNDEDISFQIEVDPQLVIDYNTAHGTAYKMLPESSFTVDNKGVILTGMKETFIKIKYHKKGLIPEEGTYLFGDYVLPLRITSVSKYGISPDAASKLYTVKFQPDPIDKKGWSVIDFNNCCTQDGGWYLNMGWGVESLIDNNPGTQWLCRWDVKEPLPYYFVFDMGKEYTLFRFGFANPVAPAAHVWAGTSKAGYVEASIDNENWVKLKDWTSPKIGEPNVNMDVPATQARYIRFVITDTYPTYDGLRVSLGEVYAWGM,glycan array binding signal (z-score),[1],-0.308
same,glycan array binding signal (z-score),[2],-0.718
same,glycan array binding signal (z-score),[3],0.703
same,glycan array binding signal (z-score),[4],2.19
same,glycan array binding signal (z-score),[5],3.15
same,glycan array binding signal (z-score),[6],0.027
same,glycan array binding signal (z-score),[7],1.11
same,glycan array binding signal (z-score),[8],1.01
same,glycan array binding signal (z-score),[9],-0.363
same,glycan array binding signal (z-score),[10],-0.276
same,glycan array binding signal (z-score),[11],2.42
same,glycan array binding signal (z-score),[12],0.981
same,glycan array binding signal (z-score),[13],1.23
same,glycan array binding signal (z-score),[14],2.12
same,glycan array binding signal (z-score),Fuc(a1-4)GlcNAc,14.3
same,glycan array binding signal (z-score),Gal(b1-3)GalNAc(b1-3)Gal,0.61
same,glycan array binding signal (z-score),[15],0.725
same,glycan array binding signal (z-score),[16],-0.165
same,glycan array binding signal (z-score),Gal(b1-4)Glc6S,-0.019
same,glycan array binding signal (z-score),[17],-0.895
same,glycan array binding signal (z-score),[18],-0.241
same,glycan array binding signal (z-score),[19],0.104
same,glycan array binding signal (z-score),[20],-0.298
same,glycan array binding signal (z-score),[21],-0.604
same,glycan array binding signal (z-score),Gal(b1-6)Gal,0.332
same,glycan array binding signal (z-score),Gal3S(b1-4)Glc,-0.952
same,glycan array binding signal (z-score),Gal3S6S(b1-4)GlcNAc6S,2.45
same,glycan array binding signal (z-score),GalNAc(b1-3)Gal,-0.506
same,glycan array binding signal (z-score),[22],2.74
same,glycan array binding signal (z-score),GalNAc(b1-6)GalNAc,-0.44
same,glycan array binding signal (z-score),[23],0.296
same,glycan array binding signal (z-score),[24],-0.256
same,glycan array binding signal (z-score),[25],1.41
same,glycan array binding signal (z-score),[26],-0.285
same,glycan array binding signal (z-score),Kdn(a2-3)Gal(b1-3)GalNAc,0.216
same,glycan array binding signal (z-score),Man(a1-3)[Man(a1-6)]Man,0.087
same,glycan array binding signal (z-score),[27],-1
same,glycan array binding signal (z-score),Man(a1-6)Man,0.563
same,glycan array binding signal (z-score),[28],2.12
same,glycan array binding signal (z-score),Neu5Ac(a2-3)Gal(b1-4)Glc,2.85
same,glycan array binding signal (z-score),[29],-0.359
same,glycan array binding signal (z-score),[30],-1.35
same,glycan array binding signal (z-score),[31],-0.818
same,glycan array binding signal (z-score),[32],2.69
same,glycan array binding signal (z-score),[33],2.14
same,glycan array binding signal (z-score),[34],-1.22
same,glycan array binding signal (z-score),[35],-0.069
same,glycan array binding signal (z-score),[36],0.48
same,glycan array binding signal (z-score),[37],-1.35
same,glycan array binding signal (z-score),[38],-0.806
same,glycan array binding signal (z-score),[39],-1.27
same,glycan array binding signal (z-score),[40],-1.35
same,glycan array binding signal (z-score),[41],1.47
same,glycan array binding signal (z-score),[42],-0.879
